Test results: PubChem BioAssay (NCATS)
Inconclusive results are not listed. Where a call stands in place of a potency, no number is given. Activity calls are given as the source filed them. The call rests on the fitted dose curve; in most records, active means well fitted inhibition curve with a large enough effect; inconclusive means small, poorly fitted or top-dose-only effect; inactive means no such curve, though single readings can be large or run the other way.

Assay: qHTS Screen of the MIPE 4.0 Collection Against Ewings Sarcoma (TC71) (AID 1259253); further: nearly all actives have a fitted effect of over 40% in size
Conditions: TC71 Ewing sarcoma viability, CellTiter-Glo, 48 h; series mostly up to 45.8 µM
Description: There is a large unmet medical need for treatments for Ewing sarcoma, a pediatric sarcoma. We sought to identify compounds that inhibited Ewing sarcoma cells in vitro with the goal to then test promising drugs in two drug combinations in vitro to look for synergistic drug combinations. Promising combinations would then proceed to additional validation, including in vivo testing.
Using the NCATS developed oncology compound library called the Mechanism of Interrogation Plate (MIPE), four Ewing sarcoma cell lines were evaluated (TC32, TC71, RDES, EW8). Compounds, in a 12-point titration series, were incubated with cells for 48 hours and the read out was cell viability (CellTiter-Glo from Promega). These initial experiments were used to select appropriate concentrations of each single agent for subsequent two-drug matrix combinations such that the concentrations in the matrices would span both activity and non-activity.
Cells, in the log phase of growth, were seeded in 5 uL of RPMI plus 5% FBS, […] L-glutamine, 100 U/ml penicillin and 100 ug/ml streptomycin into 1536-well solid-bottom white tissue culture treated Greiner Bio One Plates (789173-F) using a MultiDrop Combi (Thermofisher Scientific) dispenser and a small sterile cassette. One column was media alone to be used as a :"no cells" control. The plates were then covered with sterilized stainless steel gasketed lids from Kalypsys. After allowing cells to attach for 4 hours, 23 nL of test compound or control (negative control DMSO and positive control 9.2 uM Bortezomib-final) were added from a 1536-well polypropylene compound source plate to each well using a 1536 head pin tool from Kalypsys. Cells were then incubated for 48 hours at 37C, 95% relative humidity and 5% CO2. After 48 hours, plates were removed from the incubator and 3 uL of CellTiter-Glo (Promega) was added using an Aurora Flying Reagent Dispenser Bioraptor. Plates were incubated at room temperature for 10 minutes prior to reading the luminescence on the Viewlux (PerkinElmer). The relative luciferase units are used to calculate the percent activity using the activity of DMSO in the cells and no cells columns for normalization of no inhibition and full inhibition respectively.
Potency means the concentration at half of the fitted maximal effect.

Structure (SMILES) | Potency
CC(C)Cn1cnc2c(N)nc3ccccc3c21 | 18.7 µM (active)
OC(Cn1cncn1)(Cn1cncn1)c1ccc(F)cc1F | inactive
COc1nc(N)nc2c1ncn2[C@@H]1O[C@H](CO)[C@@H](O)[C@@H]1O | inactive
CN(C)CCc1c[nH]c2ccc(CS(=O)(=O)N3CCCC3)cc12 | inactive
NC(=O)c1ccc2[nH]ccc2c1 | inactive
CCn1cc(C(=O)O)c(=O)c2cc(F)c(N3CCN(C)CC3)cc21 | inactive
O=C(O)C1CCCN(CCC=C(c2ccccc2)c2ccccc2)C1 (stereo not given) | 9.35 µM (active)
CC1(C)[C@H](C(=O)O)N2C(=O)C[C@H]2S1(=O)=O | inactive
COc1ncnc(NS(=O)(=O)c2ccc(N)cc2)c1OC | inactive
C1CCC(C(CC2CCCCN2)C2CCCCC2)CC1 (stereo not given) | 13.2 µM (active)
O=P(O)(O)C(O)(Cc1cccnc1)P(=O)(O)O | inactive
CC(C)C1CCC(C(=O)N[C@H](Cc2ccccc2)C(=O)O)CC1 (stereo not given in full) | inactive
CC(N)C12CC3CC(CC(C3)C1)C2 (stereo not given) | inactive
Nc1nc(N)c2nc(CNc3ccc(C(=O)NC(CCC(=O)O)C(=O)O)cc3)cnc2n1 (stereo not given) | 0.0132 µM (active)
CCN(CC)CC#CCOC(=O)C(O)(c1ccccc1)C1CCCCC1 (stereo not given) | inactive
Cc1ccc(S(=O)(=O)N[C@@H](Cc2ccccc2)C(=O)CCl)cc1 | 18.7 µM (active)
Cc1nnc(NS(=O)(=O)c2ccc(N)cc2)s1 | 10.5 µM (active)
Nc1nc(=S)c2[nH]cnc2[nH]1 | 0.935 µM (active)
N[C@@H](Cc1ccc(O)c(O)c1)C(=O)O | inactive
CN(Cc1cc(Br)cc(Br)c1N)C1CCCCC1 | inactive

Structure (SMILES) | Potency
CC1=NN(c2ccccc2)C(=O)C1 | inactive
CC(C)(C)NC(=O)[C@H]1CC[C@H]2[C@@H]3CC[C@H]4NC(=O)C=C[C@]4(C)[C@H]3CC[C@]12C | 1.32 µM (active)
COc1cc(NS(=O)(=O)c2ccc(N)cc2)nc(OC)n1 | inactive
CN(C)c1ccc(C(=C2C=CC(=[N+](C)C)C=C2)c2ccc(N(C)C)cc2)cc1 | 0.296 µM (active)
CN1CCCC(n2nc(Cc3ccc(Cl)cc3)c3ccccc3c2=O)CC1 (stereo not given) | 2.64 µM (active)
CCCN[C@H]1CCc2nc(N)sc2C1 | inactive
COc1cc(NCc2ccc3nc(N)nc(N)c3c2C)cc(OC)c1OC | 0.833 µM (active)
Cc1onc(-c2ccccc2Cl)c1C(=O)N[C@@H]1C(=O)N2[C@@H]1SC(C)(C)[C@@H]2C(=O)O | inactive
Cc1nnc(C(=O)NC(C)(C)c2nc(C(=O)NCc3ccc(F)cc3)c(O)c(=O)n2C)o1 | inactive
COc1ccccc1OCC(O)COC(N)=O (stereo not given) | inactive
COc1cc([C@@H]2c3cc4c(cc3[C@H](O)[C@H]3COC(=O)[C@H]23)OCO4)cc(OC)c1OC | inactive
COc1cnc(NS(=O)(=O)c2ccc(N)cc2)nc1 | inactive
CC(=O)[C@H]1CC[C@H]2[C@@H]3CC=C4C[C@@H](O)CC[C@]4(C)[C@H]3CC[C@]12C | inactive
CC(C)(C#N)c1cc(Cn2cncn2)cc(C(C)(C)C#N)c1 | inactive
NC(=O)N1c2ccccc2CC(=O)c2ccccc21 | inactive
CCc1c2c(nc3ccc(OC(=O)N4CCC(N5CCCCC5)CC4)cc13)-c1cc3c(c(=O)n1C2)COC(=O)[C@]3(O)CC | 0.332 µM (active)
CCCc1cc(C(N)=S)ccn1 | inactive
CO[C@@H]1[C@@H](OC(N)=O)[C@@H](O)[C@H](Oc2ccc3c(O)c(NC(=O)c4ccc(O)c(CC=C(C)C)c4)c(=O)oc3c2C)OC1(C)C | 4.69 µM (active)
CCOCC(O)COc1ccc(NC(=O)CC[S+](C)C)cc1 (stereo not given) | inactive
C#CCN[C@@H]1CCc2ccccc21 | inactive
